# Screen size: about 21,000 compounds; fewer than 10 showed an effect of 50% or more. These entries were drawn from the full list. Results with a measured potency or affinity are listed apart.
# Tested on: Acinetobacter baumannii
# Conditions: Concentration 32 ug.mL-1; ASSAY_TEST Inhibition of Bacterial Growth; detection method Absorption (OD600); MEDIA CAMHB; plate type 384well; NBS; CORNING #3640; time 18 hr
row,Compound,Inhibition [%]
1,C#CCN(C)c1nc(NCCC2CCN(Cc3ccccc3)CC2)c(C#N)cc1C#N.Cl,-7.83
2,CCOC(=O)C1=C(C)Oc2nc3c(c(N)c2C1c1nccn1C)CCC3 (stereo not given),0.84
3,Nc1nc(N)c(C=O)c(-c2ccccc2)c1C=O,5.37
4,Cn1ccnc1C1C2=C(CC(C)(C)CC2=O)Oc2nc3c(c(N)c21)CCCC3 (stereo not given),-5.19
5,N#CC1=C(Cl)Oc2c(ccc3ccccc23)C1c1ccc([N+](=O)[O-])cc1 (stereo not given),-15.4
